# From PubChem BioAssay (Tox21)
# Where “and” joins values, the source holds several entries; their conditions need not be identical. Equal values may be shown once. Values without a mark were called inactive. Entries that show only a call come without a potency. Calls of active or inactive are those of the source. Unless noted, calls come from the whole dose curve; as a rule, active = well fitted curve in the direction sought with a large enough effect in the repeat runs; inconclusive = weak or mixed curves; inactive = no such curve, though single readings can be large; an effect the other way counts as inactive or inconclusive.
# Tests used:
# [1] = qHTS assay to identify small molecule antagonists of the glucocorticoid receptor (GR) signaling pathway - cell viability counter screen (AID 720693); note: nearly all actives have a fitted effect of over 55% in size
# [2] = qHTS assay for identifying genotoxic compounds that show differential cytotoxicity against isogenic chicken DT40 cell lines with known DNA damage response pathways - wild type cell line (AID 743012); note: nearly all actives have a fitted effect of over 60% in size; note: potency is the fitted concentration of half-maximal effect
# Outline: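 Using parental DT40 (300 cells/well), compounds delivered in DMSO incubate 40 h at 37 C/5% CO2. CellTiter-Glo reagent then stands 30 min at room temperature, and luminescence gives cell viability.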
# [3] = qHTS assay for identifying genotoxic compounds that show differential cytotoxicity against isogenic chicken DT40 cell lines with known DNA damage response pathways - Rev3 mutant cell line (AID 743014); note: nearly all actives have a fitted effect of over 55% in size; note: potency is the fitted concentration of half-maximal effect
# [4] = qHTS assay to identify small molecule antagonists of the androgen receptor (AR) signaling pathway - cell viability counter screen (AID 743033; note: nearly all actives have a fitted effect of over 45% in size)
# [5] = qHTS assay to identify small molecule antagonists of the androgen receptor (AR) signaling pathway using the MDA cell line - cell viability counter screen (AID 743041; note: nearly all actives have a fitted effect of over 45% in size)
# Outline: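 MDA-kb2 AR-luc human breast carcinoma cells (MMTV-luciferase, AR/GR responsive) were treated with compounds plus R1881 agonist for 16 h at 37 °C. Viability was read as CellTiter-Fluor fluorescence in the same wells as the reporter assay.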
# [6] = qHTS assay to identify small molecule antagonists of the thyroid receptor (TR) signaling pathway - cell viability counter screen (AID 743064); note: nearly all actives have a fitted effect of over 50% in size; note: potency is the fitted concentration of half-maximal effect
# Outline: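 Fluorescence from CellTiter-Fluor, added after 23.5 h exposure at 37 °C, reported viability of GH3.TRE-Luc cells co-treated with compound and 1 nM T3. Measured in the same wells as the luciferase TR readout.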
# [7] = qHTS assay to identify small molecule antagonists of the thyroid receptor (TR) signaling pathway (AID 743065); note: nearly all actives have a fitted effect of over 55% in size; note: potency is the fitted concentration of half-maximal effect
# Outline: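 GH3.TRE-Luc rat pituitary cells carrying two TR response elements driving luciferase were plated for 4 h, given compound plus 1 nM T3 (final), and incubated 23.5 h at 37 C. ONE-Glo luminescence measured reporter inhibition; CellTiter-Fluor fluorescence tracked cytotoxicity.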
# [8] = system: thyroid hormone receptor (rat, GH3 cells); assay: qHTS assay to identify small molecule agonists of the thyroid receptor (TR) signaling pathway (AID 743066; calls by dose curve)
# [9] = target: Estrogen receptor (Homo sapiens) (UniProt P03372); assay: qHTS assay to identify small molecule antagonists of the estrogen receptor alpha (ER-alpha) signaling pathway (AID 743069; active = well fitted curve in the direction sought with a large enough effect in the signal ratio in the repeat runs, not every such curve was filed as active; inconclusive = weak or mixed curves, or effect the other way; inactive = no such curve, though single readings can be large or run the other way; the % refers to the signal ratio; note: potency is the fitted concentration of half-maximal effect)
# Sequence of Estrogen receptor (Homo sapiens) (P03372 whole entry, looked up): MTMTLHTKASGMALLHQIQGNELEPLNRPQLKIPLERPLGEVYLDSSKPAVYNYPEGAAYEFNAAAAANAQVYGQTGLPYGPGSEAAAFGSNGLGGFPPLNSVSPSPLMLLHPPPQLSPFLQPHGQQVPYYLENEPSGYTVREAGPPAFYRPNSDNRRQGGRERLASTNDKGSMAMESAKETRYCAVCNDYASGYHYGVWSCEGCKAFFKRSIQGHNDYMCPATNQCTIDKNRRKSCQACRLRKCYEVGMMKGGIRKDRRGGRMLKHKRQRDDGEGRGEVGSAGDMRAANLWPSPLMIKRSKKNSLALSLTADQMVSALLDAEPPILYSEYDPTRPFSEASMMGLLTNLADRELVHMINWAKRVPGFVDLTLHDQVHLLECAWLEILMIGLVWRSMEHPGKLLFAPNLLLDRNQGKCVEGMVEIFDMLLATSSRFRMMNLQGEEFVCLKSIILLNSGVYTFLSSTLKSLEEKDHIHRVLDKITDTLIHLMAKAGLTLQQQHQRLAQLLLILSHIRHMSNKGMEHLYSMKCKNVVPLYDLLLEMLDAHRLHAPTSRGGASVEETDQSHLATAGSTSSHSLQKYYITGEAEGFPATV
# Outline: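 HEK293 cells stably carrying an ER-alpha-UAS-bla beta-lactamase reporter were pre-cultured overnight in 2% charcoal-stripped FBS medium. Test compounds in DMSO were added together with 17beta-estradiol for 18 hr at 37C. Read-out was fluorescence after 2 hr with LiveBLAzer B/G FRET substrate at room temperature.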
# [10] = qHTS assay to identify small molecule antagonists of the estrogen receptor alpha (ER-alpha) signaling pathway - cell viability counter screen (AID 743074; calls by dose curve; note: nearly all actives have a fitted effect of over 45% in size)
# [11] = target: Estrogen receptor (Homo sapiens) (UniProt P03372); assay: qHTS assay to identify small molecule agonists of the estrogen receptor alpha (ER-alpha) signaling pathway (AID 743075; calls by dose curve; note: potency is the fitted concentration of half-maximal effect)
# [12] = target: Estrogen receptor (Homo sapiens) (UniProt P03372); assay: qHTS assay to identify small molecule agonists of the estrogen receptor alpha (ER-alpha) signaling pathway using the BG1 cell line (AID 743079); note: nearly all actives have a fitted effect of over 20% in size; note: potency is the fitted concentration of half-maximal effect
# [13] = qHTS assay to identify small molecule antagonists of the estrogen receptor alpha (ER-alpha) signaling pathway using the BG1 cell line (AID 743080; calls by dose curve;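 note: BG1 cells stimulated with 17beta-estradiol alongside compound; series mostly up to about 70 µM; nearly all actives have a fitted effect of over 25% in size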)
# Outline: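 Readout is ONE-Glo luminescence, taken 30 min at room temperature after reagent addition, preceded by a CellTiter-Fluor viability read; BG1-Luc-4E2 cells had received compound and 17beta-estradiol for 21.5 h at 37 C.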
# [14] = qHTS assay to identify small molecule antagonists of the estrogen receptor alpha (ER-alpha) signaling pathway using the BG1 cell line - cell viability counter screen (AID 743081);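 note: compound given together with 17beta-estradiol as the ER stimulus; nearly all actives have a fitted effect of over 45% in size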; note: potency is the fitted concentration of half-maximal effect
# Aromatase (Homo sapiens) = Aromatase (Homo sapiens) (UniProt P11511); assay: qHTS assay to identify aromatase inhibitors (AID 743083); note: nearly all actives have a fitted effect of over 55% in size; note: potency is the fitted concentration of half-maximal effect
# Sequence of Aromatase (Homo sapiens) (P11511 whole entry, looked up): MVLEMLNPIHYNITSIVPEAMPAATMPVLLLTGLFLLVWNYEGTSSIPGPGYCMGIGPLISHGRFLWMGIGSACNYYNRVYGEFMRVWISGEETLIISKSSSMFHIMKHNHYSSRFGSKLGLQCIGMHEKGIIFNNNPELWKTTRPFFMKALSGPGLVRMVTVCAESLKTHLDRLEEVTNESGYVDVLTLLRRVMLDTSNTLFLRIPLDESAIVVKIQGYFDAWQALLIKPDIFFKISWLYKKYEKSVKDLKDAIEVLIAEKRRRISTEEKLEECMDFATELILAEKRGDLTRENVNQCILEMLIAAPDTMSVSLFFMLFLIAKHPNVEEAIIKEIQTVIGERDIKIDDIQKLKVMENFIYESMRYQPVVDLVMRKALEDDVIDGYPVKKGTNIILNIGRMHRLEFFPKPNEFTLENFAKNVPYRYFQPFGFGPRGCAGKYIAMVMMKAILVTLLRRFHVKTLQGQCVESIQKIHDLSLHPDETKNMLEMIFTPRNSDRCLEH
# [15] = qHTS assay to identify aromatase inhibitors - cell viability counter screen (AID 743084); note: potency is the fitted concentration of half-maximal effect
# [16] = qHTS assay for identifying genotoxic compounds that show differential cytotoxicity against isogenic chicken DT40 cell lines with known DNA damage response pathways - Rad54/Ku70 mutant cell line (AID 743015); note: potency is the fitted concentration of half-maximal effect; nearly all actives have a fitted effect of over 60% in size
# [17] = target: Androgen receptor (Homo sapiens) (UniProt P10275); assay: qHTS assay to identify small molecule agonists of the androgen receptor (AR) signaling pathway (AID 743036; active = well fitted activation curve with a large enough effect in the signal ratio in the repeat runs, with a control signal flat, not every such curve was filed as active; inconclusive = weak or mixed curves, or effect the other way; inactive = no such curve, though single readings can be large or run the other way; the % refers to the signal ratio)
# Sequence of Androgen receptor (Homo sapiens) (P10275 whole entry, looked up): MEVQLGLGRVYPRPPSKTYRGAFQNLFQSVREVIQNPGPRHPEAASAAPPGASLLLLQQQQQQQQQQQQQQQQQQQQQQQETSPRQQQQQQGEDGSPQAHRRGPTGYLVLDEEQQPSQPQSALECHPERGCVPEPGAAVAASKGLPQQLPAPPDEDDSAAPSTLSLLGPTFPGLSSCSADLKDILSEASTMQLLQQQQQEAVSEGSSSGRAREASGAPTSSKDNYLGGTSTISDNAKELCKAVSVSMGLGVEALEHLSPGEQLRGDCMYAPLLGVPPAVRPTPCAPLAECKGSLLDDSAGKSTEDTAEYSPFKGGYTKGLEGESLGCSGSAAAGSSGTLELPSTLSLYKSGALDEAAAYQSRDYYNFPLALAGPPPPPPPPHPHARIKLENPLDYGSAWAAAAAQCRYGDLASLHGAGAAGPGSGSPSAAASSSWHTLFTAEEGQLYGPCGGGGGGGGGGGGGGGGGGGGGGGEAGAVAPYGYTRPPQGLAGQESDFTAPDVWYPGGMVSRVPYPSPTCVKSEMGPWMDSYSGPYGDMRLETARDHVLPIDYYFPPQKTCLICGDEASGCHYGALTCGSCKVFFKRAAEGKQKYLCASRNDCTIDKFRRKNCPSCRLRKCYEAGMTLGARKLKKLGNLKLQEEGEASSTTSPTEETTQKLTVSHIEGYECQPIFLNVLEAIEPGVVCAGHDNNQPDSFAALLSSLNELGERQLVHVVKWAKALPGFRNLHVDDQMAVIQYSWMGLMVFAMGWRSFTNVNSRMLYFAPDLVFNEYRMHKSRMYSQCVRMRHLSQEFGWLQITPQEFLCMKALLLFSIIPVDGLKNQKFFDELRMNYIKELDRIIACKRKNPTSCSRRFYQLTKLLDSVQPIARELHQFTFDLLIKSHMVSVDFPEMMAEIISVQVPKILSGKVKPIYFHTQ
# Outline: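 Fluorescence from a beta-lactamase FRET substrate served as read-out in AR-UAS-bla GripTite HEK293 cells. Cells were treated with DMSO-dissolved compounds for 16 h at 37C, then with LiveBLAzer B/G substrate for 2 h at room temperature.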
# [18] = target: Androgen receptor (Homo sapiens) (UniProt P10275); assay: qHTS assay to identify small molecule antagonists of the androgen receptor (AR) signaling pathway using the MDA cell line (AID 743042; note: nearly all actives have a fitted effect of over 55% in size)
# Outline: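 MDA-kb2 cells (human breast carcinoma, stably carrying an MMTV-luciferase reporter responsive to AR and GR) were plated at 3,000 cells/well and preincubated 5 hr at 37C, then given compound plus R1881 agonist for 16 h. ONE-Glo luminescence was read.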
Structure (SMILES),Potency [1],Potency [2],Potency [3],Potency [4],Potency [5],Potency [6],Potency [7],Potency [8],Potency [9],Potency [10],Potency [11],Potency [12],Potency [13],Potency [14],Potency (Aromatase (Homo sapiens)),Potency [15],Potency [16],Potency [17],Potency [18]
CCOC(=O)c1cccnc1,inactive,inactive,inactive,inactive,inactive,inactive,inactive,inactive,inactive,inactive,inactive,inactive,inactive,inactive,inactive,inactive,,,
CC[N+]1(CC)CCC(=C(c2ccccc2)c2ccccc2)C1C (configuration not stated),inactive,8.41 µM (active),16.8 µM (active),inactive,,,,,,,,,,,inactive,inactive,13.3 µM (active),,
CCCCC(CC)COC(=O)COc1ccc(Cl)cc1Cl (configuration not stated),inactive,inactive,inactive,inactive,inactive,,inactive,inactive,inactive,inactive,inactive,inactive,inactive,inactive,inactive,inactive,,,
CCCCc1ncc(/C=C(\Cc2cccs2)C(=O)O)n1Cc1ccc(C(=O)O)cc1,inactive,inactive,inactive,inactive,inactive,inactive,inactive,inactive,,inactive,,,,inactive,inactive,inactive,,,
C/C=C/C=C/CO,inactive,inactive,61.1 µM (active),inactive,inactive,inactive,inactive,inactive,,inactive,,,,inactive,inactive,inactive,,,
C#Cc1cccc(Nc2ncnc3cc(OCCOC)c(OCCOC)cc23)c1,inactive,11.9 µM (active),21.1 µM (active),inactive,,inactive,,inactive,,,inactive,inactive,inactive,,18.8 µM (active),inactive,,,
O=C1[C@H]2CCCC[C@H]2C(=O)N1CCCCN1CCN(c2nsc3ccccc23)CC1,inactive,6.68 µM (active),5.96 µM (active),,,21.1 µM (active),29.8 µM (active),inactive,inactive,inactive,inactive,inactive,inactive,29.8 µM (active),29.8 µM (active),29.8 µM (active),5.96 µM (active),,
O=C(O)C(S)C(S)C(=O)O (configuration not stated),inactive,inactive,inactive,inactive,,26.6 µM (active),11.9 µM (active),inactive,,inactive,,,,inactive,inactive,inactive,,,
COc1ccc(S(=O)(=O)N2C(=O)[C@@](c3ccccc3OC)(N3C[C@H](O)C[C@H]3C(=O)N(C)C)c3cc(Cl)ccc32)c(OC)c1,inactive,48.6 µM (active),61.1 µM (active),,inactive,34.4 µM (active),68.6 µM (active),,43.6 µM [inconclusive] (active),inactive,inactive,,,,61.1 µM (active),30.6 µM (active),48.6 µM (active),,
C[C@@H]1C[C@H]2O[C@@]3(O[C@@H]2C(C)(C)O)[C@H](O)[C@@]2(C)[C@@H]4CC[C@H]5C(C)(C)[C@@H](O[C@@H]6OC[C@@H](O)[C@H](O)[C@H]6O)CC[C@@]56C[C@@]46CC[C@]2(C)[C@@H]13,inactive,inactive,inactive,inactive,inactive,inactive,,inactive,,inactive,inactive,inactive,inactive,inactive,inactive,inactive,,inactive,inactive
COc1ccc(C(=O)c2ccc(OC)cc2O)c(O)c1,inactive,inactive,inactive,inactive,inactive,,inactive,inactive,inactive,inactive,8.77 µM [fluorescent] (active),30.9 µM (active),,inactive,inactive,inactive,,,inactive
N=c1ccn2c(n1)O[C@H]1[C@H](O)[C@@H](CO)O[C@H]12,inactive,211 nM (active) and 193 nM (active),237 nM (active) and 137 nM (active),inactive,,0.531 µM (active),531 nM (active) and 545 nM (active),inactive,inactive,inactive,inactive,inactive,inactive,inactive,inactive,inactive,,,
